# Data reported in PubChem BioAssay (NCI).
# Where “and” joins values, the source holds several entries; their conditions need not be identical. Equal values may be shown once. About 83,000 compounds went through this panel and 20% of them were active in at least one assay; those are over-represented in the sample as a whole.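 Growth was measured after 48 h exposure to one concentration of compound in 96-well plates. Values under 10 count as active.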 Calls of active or inactive are those of the source.
# System: MDA-MB-231 breast
# Test: NCI-60 one-dose screen, 48 h (100 = growth as untreated, 0 = no growth, -100 = all killed)
# Details: 10 µM unless noted
row,Structure (SMILES),growth
1,CN(C)CCCn1c2c(c3ccc(N4CCNCC4)cc3c1=O)C(=O)c1ccccc1-2,-49.7% (active)
2,C=CCOc1ccc(/C=C2\SC(=S)N(CCc3ccc(O)cc3)C2=O)cc1,90.2% (inactive)
3,CCOC(=O)C1=C(C)N=C2SC=C(c3ccc(F)cc3)N2[C@H]1c1cn(-c2ccccc2)nc1-c1ccc(Cl)cc1,88.5% (inactive)
4,COc1ccc(/C=N/NC(=O)CN2CCN(c3cc4c(cc3F)c(=O)c(C(=O)O)cn4C3CC3)CC2)cc1O,92.8% (inactive)
5,COc1cccc(C2C(C#N)=C(N)Oc3cc(OCCCCCC[P+](c4ccccc4)(c4ccccc4)c4ccccc4)ccc32)c1 (stereo not given),-54.1% (active)
6,Cc1nn(-c2nc(-c3cc4ccccc4oc3=O)cs2)c(C)c1N=Nc1ccccc1,87.8% (inactive)
7,Cn1cc2c(=O)nc3c(-c4nc5ccccc5[nH]4)n[nH]n3c2n1,100% (inactive)
8,O=C1c2cccc3cccc(c23)C(=O)N1N1C(=O)c2cccc3c(N4CCNCC4)ccc(c23)C1=O,85.8% (inactive)
9,Cc1nc2sc(C(=O)Nc3cccc4ncccc34)c(N)c2cc1C(C)O (stereo not given),76.1% (inactive)
10,CCOC(=O)c1nc2c3ccccc3cnn2c1C(=O)c1ccc(OC)cc1,81.7% (inactive)
11,O=C1/C(=C/c2ccccc2[N+](=O)[O-])Cc2ccccc21,-9.95% (active) and 31.3% (inactive)
12,COc1cc(/C=C2/C=C(c3ccc(C(C)(C)C)cc3)N(CCc3ccc(S(N)(=O)=O)cc3)C2=O)cc(OC)c1OC,60.1% (inactive)
13,COC(=O)N/N=C/c1c[n+]([O-])c2ccccc2[n+]1[O-],110% (inactive)
14,Cc1nc(-n2[nH]c(=O)ccc2=O)sc1N=Nc1ccccc1,102% (inactive)
15,CC1(Cc2ccccc2)CC2=C(C(=O)O1)C(c1ccccc1)NC(=O)N2 (stereo not given),103% (inactive)
16,Cc1ccc(/C=C/c2c(C(=O)/C=C/c3ccccc3)c(C)nc3ccccc23)cc1,30.8% (inactive)
17,CC1=C2[C@@H](CC1)[C@]1(C)O[C@@](C3CC3)(C[C@H]1OC(=O)CO)[C@H]2OC(=O)/C=C/c1ccccc1,81.2% (inactive)
18,COc1ccc(S(=O)(=O)Nc2cc(Sc3cccc4cccnc34)c(O)c3ccccc23)cc1,25% (inactive)
19,CCN(CC)CCCN1C(=O)c2c(c(C)c3c(oc4cc(OC)ccc43)c2C)C1=O,96% (inactive)
20,CN1Cn2c(ccc2C(F)(F)F)C(=O)CS1(=O)=O,106% (inactive)
21,O=c1cc(N/N=C/c2ccc(F)cc2)c2cc(Cl)ccc2[nH]1,94.4% (inactive)
22,Cc1cccc(-c2nnc(SCC(=O)Nc3ncc(Cc4ccccc4)s3)n2N2C(=O)CSC2=S)c1,10% (inactive)
23,COc1ccc(/C(C)=C(\c2ccc(OCCN3CCCCCC3)cc2)c2ccc(OC(=O)C3CCCCC3)cc2)cc1,-84.1% (active)
24,COc1ccc2c(c1)c(C(=O)c1nc(-c3cn(C)c4ccccc34)no1)cn2C,104% (inactive)
25,CCOC(=O)c1nnn(Cc2cc(=O)oc3c2ccc2ccccc23)c1C,98.7% (inactive)
